We go through 54 sequences from publication PMC7819943, “Rice protein-binding microarrays: a tool to detect cis-acting elements near promoter regions in rice”.

The full ranking holds about 35,000 sequences; the median of “fluorescence intensity (a.u.)” is about 10,000, and the highest 2% start at about 52,000. Shown is part of a subset that was picked to be rich in the highest values.

In this assay the target is T1, OsWOX13 (Oryza sativa, UniProt Q5QMM3 1-267).
T1 sequence: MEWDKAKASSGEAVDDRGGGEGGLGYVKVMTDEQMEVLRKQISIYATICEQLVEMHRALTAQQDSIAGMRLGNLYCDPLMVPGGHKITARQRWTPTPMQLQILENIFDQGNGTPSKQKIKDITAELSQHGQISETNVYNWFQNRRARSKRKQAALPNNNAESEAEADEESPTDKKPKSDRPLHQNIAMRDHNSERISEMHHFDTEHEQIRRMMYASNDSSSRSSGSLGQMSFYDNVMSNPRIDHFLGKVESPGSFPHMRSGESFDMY
The experiment in a line: protein-binding microarray (RPBM); PBS, 2% BSA, 51.3 ng/ul salmon testes DNA, 50 uM zinc acetate, 200 nM TF, 25 C, 1 h; high values mean tight binding. To be noted: protein: recombinant; tags: N-terminal polyhistidine and DsRed monomer fusion (pET32a); label: CyDye5-dUTP incorporated in the synthesized complementary strand; 3' TTTTT single-stranded linker to array surface; dsDNA, one strand shown. In outline:
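A custom Agilent array was converted to double-stranded form by primer extension with Cy5-dUTP and blocked with 2% BSA. Protein at 200 nM in PBS with 2% BSA, salmon testes DNA and 50 µM zinc acetate was applied for 1 h at 25 °C, followed by washing. The proteins were polyhistidine–DsRed N-terminal fusions of transcription factors, expressed in E. coli BL21-CodonPlus and Ni–NTA-purified. The binding signal is per-feature fluorescence intensity (arbitrary units) from an Axon 4000B scanner.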
In the case of “AATGACATGGCAATCTCACCTTGGAGGTTTGTGCTTTGAACGGAGTCACCTAGTGCAG”, the binding signal was 4460 fluorescence intensity (a.u.). With “ATCTAGAATTAGATGTGACATATCGTAGTACTATGAACCTCGGAGTCACCTAGTGCAG” the figure was 4830 fluorescence intensity (a.u.); with “AGCAGCATAAATGCAATTAAATTTGTAGCAATCGAACATGCGGAGTCACCTAGTGCAG”, 4680 fluorescence intensity (a.u.). With “ATTAATTAGCTCTAGATTAAGCTAATTGCCATCAATGGCTCGGAGTCACCTAGTGCAG” the figure was 46400 fluorescence intensity (a.u.); with “TGCGAAATTTAGCGTGAGAAATTAAGTGATTGATTGAGAGCGGAGTCACCTAGTGCAG”, 26900 fluorescence intensity (a.u.); with “AAACCCTTAATTGCTCATGATTTTGCCATTATAATATAGGCGGAGTCACCTAGTGCAG”, 44600 fluorescence intensity (a.u.). Take “TTCTAATAATTTGATATTAGGTCATTCCCTAATATTCGTGCGGAGTCACCTAGTGCAG”: the binding signal is 25000 fluorescence intensity (a.u.).

For “GATGTGATTGGATTAATTTTCAAAAGTACTTTTATATGATCGGAGTCACCTAGTGCAG”, the binding signal is 56300 fluorescence intensity (a.u.). As for “ACACATGATTTGCATGCCAACCTTATTTCTCCTTCACTTTCGGAGTCACCTAGTGCAG”, the binding signal was 16500 fluorescence intensity (a.u.).

“AGTTTCCTAATCTATTATATGATAGTACTCGGTCGGAGCTCGGAGTCACCTAGTGCAG”: the binding signal is 3210 fluorescence intensity (a.u.). With “ATTTAAATTTCCATCCTTAAATTTGAAGGTGATTTTGAGGCGGAGTCACCTAGTGCAG”, the binding signal was 21500 fluorescence intensity (a.u.). Turning to “ATCACCGACTAATTAATTAATTAATTAATCATCCTTGATTCGGAGTCACCTAGTGCAG”, the binding signal was 38800 fluorescence intensity (a.u.). “ATCATAATTTGAAATTCAAATTCATACTGTTCAAACAAAGCGGAGTCACCTAGTGCAG”: the binding signal was 17600 fluorescence intensity (a.u.). On to “TTGATTAAATACAAAATTAATAGTCAAAGTTTTAAAAGTTCGGAGTCACCTAGTGCAG”, for which the binding signal was 18200 fluorescence intensity (a.u.).

As to “ATTCCAATTGATTTTAGTTAGTTTTCATACATAGTTAACACGGAGTCACCTAGTGCAG”, the binding signal was 10900 fluorescence intensity (a.u.).

Regarding “ATCAATCACTACTGCATATTACTATAATCTCCTCTATACTCGGAGTCACCTAGTGCAG”, the binding signal was 5200 fluorescence intensity (a.u.). With “CGTAATTAGTAGGTTGATTACTATTTGCTAATCATAAGTGCGGAGTCACCTAGTGCAG” the figure was 65200 fluorescence intensity (a.u.); with “AGCCTAATTACGTCATGATTTGACAATGTAATGATACCGTCGGAGTCACCTAGTGCAG”, 53500 fluorescence intensity (a.u.). Take “CCTAATTACGCCATGATTTGATAATATGATGCTACAATAACGGAGTCACCTAGTGCAG”: the binding signal was 39600 fluorescence intensity (a.u.). The figure for “CCGTTGGATTGGAATCGGAGGGCCTACAATGACTGAGTGCCGGAGTCACCTAGTGCAG” is 5860 fluorescence intensity (a.u.); for “CACAATTTAATATGGTTATAATTGTAATCTCACATATCCTCGGAGTCACCTAGTGCAG” it is 7610 fluorescence intensity (a.u.); for “AAATTTAAATTTGAAGTTGATTTTAAGATATTTTCAACGTCGGAGTCACCTAGTGCAG” it is 21000 fluorescence intensity (a.u.). With “TGACTCTTATTTAACGACTGATTGTTGTCAAGATAATGAACGGAGTCACCTAGTGCAG” the figure was 3770 fluorescence intensity (a.u.); with “AGTTTAATGGTGATAATATGATTTCAAAATCTGACAACCGCGGAGTCACCTAGTGCAG”, 12500 fluorescence intensity (a.u.).

As for “GTAATTGGGAGGGAATTTCTCCTTTACTTCGCCTAAACAACGGAGTCACCTAGTGCAG”, the binding signal was 14100 fluorescence intensity (a.u.). The figure for “ATATATATAATTAGGATTGTTATATGCATAGGTTTGCATTCGGAGTCACCTAGTGCAG” is 18400 fluorescence intensity (a.u.).

For “GTAATTAGCTAATCAATCTTTTCGGCTGTGCTTAATTAACCGGAGTCACCTAGTGCAG”, the binding signal is 33500 fluorescence intensity (a.u.).

Turning to “ATGATATAATTAATTAATTAGCGCGCGGTTCCACCTCCCGCGGAGTCACCTAGTGCAG”, the binding signal is 60200 fluorescence intensity (a.u.). As to “CTATCATATTGACAGCTTTGTAATTGCTTTTGACAGGTTCCGGAGTCACCTAGTGCAG”, the binding signal was 26400 fluorescence intensity (a.u.).

Turning to “ATGTATATTAATTACTAGCCAAATGGTTAGCATGATTACTCGGAGTCACCTAGTGCAG”, the binding signal is 10900 fluorescence intensity (a.u.). On to “CCCAATTAAATAATGCCAATTGGGTTTGATCTAATGCTGGCGGAGTCACCTAGTGCAG”, for which the binding signal is 15200 fluorescence intensity (a.u.). With “GTTACCTATTAATTAATAGGAAGATGATATAAATAGTTTACGGAGTCACCTAGTGCAG” the figure was 19400 fluorescence intensity (a.u.); with “CCAAATCAATCAAATCGCATTCCACCAATTCTCCACTCTCCGGAGTCACCTAGTGCAG”, 27300 fluorescence intensity (a.u.); with “ACAATTGAAGATAAATGACAAACCAATAAACCATTTGTTTCGGAGTCACCTAGTGCAG”, 5080 fluorescence intensity (a.u.).

For the sequence “TTGATTGGGAGGAAGCCAAGAAGAAGTCAAGAACTGCCCACGGAGTCACCTAGTGCAG”, the binding signal is 31900 fluorescence intensity (a.u.).

In the case of “AGTTGACAGTTCCAATTAATCGTTCATGCGACCCAATTGACGGAGTCACCTAGTGCAG”, the binding signal is 21500 fluorescence intensity (a.u.). Take “GCACTAGTGATTGGAACAATATTAATTTCAGAAACATTGCCGGAGTCACCTAGTGCAG”: the binding signal was 32700 fluorescence intensity (a.u.).

Consider “CATCAATCATGATTGAAGATGATTCAAGGTTGAGAGGACCCGGAGTCACCTAGTGCAG”, for which the binding signal is 53900 fluorescence intensity (a.u.). As for “TGGATTGAGATATTTATTTATGATGATCACATCTGCACCTCGGAGTCACCTAGTGCAG”, the binding signal is 9980 fluorescence intensity (a.u.). For “AAAATATATAATTATTATTTATTTTATTATGACATGATATCGGAGTCACCTAGTGCAG”, the binding signal was 17400 fluorescence intensity (a.u.). The figure for “ATGATTGCTTAAGAATAATTGGTGACTTGCTACGAATGTGCGGAGTCACCTAGTGCAG” is 51300 fluorescence intensity (a.u.); for “CATGATTAATTTTAGGCCGGTCATTGCTCGTGTCCTTGTTCGGAGTCACCTAGTGCAG” it is 65300 fluorescence intensity (a.u.). Turning to “AAAATTAAATGCGATCAATCAGAGCCGTCCATATCTCTGCCGGAGTCACCTAGTGCAG”, the binding signal was 33400 fluorescence intensity (a.u.). The figure for “CCTGACAGGTCATCTCCTGATTGAAACCAAAATGTTGGATCGGAGTCACCTAGTGCAG” is 60700 fluorescence intensity (a.u.). With “AGTTATAATGGAATTAATTATAATTATAGTATAGTTAGATCGGAGTCACCTAGTGCAG” the figure was 28600 fluorescence intensity (a.u.); with “TGATGGGAAAACTTTAAAATTAATTTTGAATTTAAGGTTGCGGAGTCACCTAGTGCAG”, 4960 fluorescence intensity (a.u.).

With “TATAAATTTAGTTAAATATATATAAAGAAGTTTGACTTATCGGAGTCACCTAGTGCAG”, the binding signal is 9160 fluorescence intensity (a.u.). The figure for “GTTGGTTAATTGCAATTTAATTGTTGTATTGTAAGAGTCTCGGAGTCACCTAGTGCAG” is 56100 fluorescence intensity (a.u.). The figure for “CTGATTAGTGATTTATTTAATTTGAGGAATCATTTTGGCACGGAGTCACCTAGTGCAG” is 64900 fluorescence intensity (a.u.); for “GTGATTGATGCCGCCTGGGTTAGTTCAACTATTGCTGCATCGGAGTCACCTAGTGCAG” it is 55400 fluorescence intensity (a.u.); for “TTAAATCAATAATTAAATATATTTTCATAATAAATTTGTGCGGAGTCACCTAGTGCAG” it is 27500 fluorescence intensity (a.u.). The figure for “AACTAAAATTACATATGTAAATTTAGTTGATATGACATGTCGGAGTCACCTAGTGCAG” is 24600 fluorescence intensity (a.u.); for “GAATCTATTAAGCCTAATTAATCCGTTATTATAGCAAATACGGAGTCACCTAGTGCAG” it is 6470 fluorescence intensity (a.u.); for “ATTTAAATGAGATGATTGATGGGGCAATTAGTACTCTAGACGGAGTCACCTAGTGCAG” it is 38600 fluorescence intensity (a.u.).
